# From PubChem
# Most compounds without a hit are left out; they make up all but 9.8% or so of the library.
# HTT aggregate – inhibitors of mutant huntingtin aggregate formation in PC12 cells | PC12 HttQ103-GFP aggregates, Acumen cytometry, 40 h | Potency, µM (series often up to 46.1 µM), without a hit: top-dose activity change, negative = inhibition, actives largely listed as inhibitors | 1.1% of 220,000 active | AID 1688; note: potency is the fitted concentration of half-maximal effect; % is set by controls: 0 for no effect and ±100 for the full control effect; nearly all actives have a fitted effect of over 60% in size
#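 PC12 cells with ecdysone-inducible HTT exon1 Q103-GFP, induced by 100 nM tebufenozide, given compounds in a concentration series. GFP aggregates (1–25 um, 6 SD above background) counted in lysates by laser-scanning cytometry, 488 nm excitation.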
# HPGD inh – HPGD (human) dehydrogenase inhibition; purified HPGD, NADH fluorescence kinetic, PGE2 substrate; Potency, µM, without a hit: at the top dose activity change, negative = inhibition, hits mostly inhibitors; 4.3% of 150,000 active; active = well fitted inhibition curve with a large enough effect, not every such curve was filed as active; inconclusive = small, poorly fitted or top-dose-only effect, or another doubt; inactive = no such curve, though single readings can be large or run the other way; note: potency is the fitted concentration of half-maximal effect; % is set by controls: 0 for no effect and ±100 for the full control effect
# Target sequence (P15428 whole entry, looked up): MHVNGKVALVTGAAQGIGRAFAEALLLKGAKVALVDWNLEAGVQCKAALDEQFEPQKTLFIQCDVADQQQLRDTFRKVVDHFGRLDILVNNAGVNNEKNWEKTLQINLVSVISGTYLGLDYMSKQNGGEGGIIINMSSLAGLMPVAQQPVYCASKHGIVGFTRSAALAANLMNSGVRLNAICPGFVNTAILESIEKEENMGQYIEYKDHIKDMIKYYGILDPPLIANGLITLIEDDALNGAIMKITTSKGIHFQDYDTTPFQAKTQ
#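 20 nM HPGD preincubated 15 min at room temperature with compound in 50 mM Tris-HCl pH 8, 0.01% Tween 20. Started with 1 mM NAD+ and 30 uM prostaglandin E2; NADH fluorescence (360/450 nm) read 5 times over 30-s intervals, last minus first.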
# KDM4E inh – inhibitors of human JMJD2E histone demethylase; 1.6% of 230,000 active; B2RXH2; Potency, µM (doses to about 57.1 µM), inactives show at the highest dose activity change, negative = inhibition, usual class: inhibitors; JMJD2E catalytic domain, FDH-coupled NADH fluorescence (FDH is formaldehyde dehydrogenase);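 note: potency is the fitted concentration of half-maximal effect; 0% = wells with enzyme and -100% = buffer wells without enzyme; nearly all actives have a fitted effect of over 50% in size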
# Target sequence (B2RXH2 1-337 limits assumed): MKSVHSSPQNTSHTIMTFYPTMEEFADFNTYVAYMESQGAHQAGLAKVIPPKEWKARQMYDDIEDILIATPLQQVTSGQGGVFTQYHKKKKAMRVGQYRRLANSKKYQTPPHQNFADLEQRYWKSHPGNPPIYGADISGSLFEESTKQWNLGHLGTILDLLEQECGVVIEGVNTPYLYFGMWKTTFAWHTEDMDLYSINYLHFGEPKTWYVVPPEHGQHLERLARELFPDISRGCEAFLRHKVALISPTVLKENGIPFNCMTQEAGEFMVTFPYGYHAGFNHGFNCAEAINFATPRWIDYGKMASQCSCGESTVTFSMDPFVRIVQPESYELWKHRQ
# HTT ATP protect – protects HTT-Q103 PC12 cells, measured by ATP; PC12 HTT-Q103 induced, cytoprotection, ATP luminescence, 40 h; Potency, µM (top dose mostly 56.4 µM), for the others: cytoprotection (ATP increase), actives largely listed as activators; 0.14% of 230,000 active; note: potency is the fitted concentration of half-maximal effect; % of control where 0% means no effect; nearly all actives have a fitted effect of over 45% in size
#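 Compounds added alongside 100 nM tebufenozide, which induces toxic Q103 huntingtin exon 1-GFP in stable PC12 cells; surviving cells quantified by luminescent ATP measurement. Medium: phenol red-free DMEM, 5% equine and 5% calf serum.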
# ALDH1A1 inh – blocks purified human ALDH1A1 activity | Potency, µM (titrated, usually from 75.3 µM), without a hit: at the highest dose activity, negative = inhibition, most hits filed as inhibitors | P00352 | Purified ALDH1A1, NADH fluorescence, propionaldehyde substrate | 7.3% of 220,000 active | AID 1030; active = well fitted inhibition curve with a large enough effect, not every such curve was filed as active; inconclusive = small, poorly fitted or top-dose-only effect, or another doubt; inactive = no such curve, though single readings can be large or run the other way;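 note: potency is the fitted concentration of half-maximal effect; plate controls were no enzyme wells and a reference inhibitor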
# CBFb RUNX1 block – blocks binding between human CBF-beta and RUNX1; AID 1477; AlphaScreen CBFb-His/RUNX1-biotin binding, biochemical; 230,000 tested, under 10 active; Potency, µM (series often up to 59.8 µM), for the others: at the top dose activity, negative = inhibition, hits mostly inhibitors; Q01196+Q13951; note: % of control where 0% means no effect
#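 AlphaScreen proximity signal reports loss of binding between His-tagged CBF-beta and biotin-labelled RUNX1, each at 30 nM. Proteins are pre-associated for 20 minutes, compounds added for 15 minutes, then beads for 90 minutes, all at ambient temperature.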
# Starred values were filed as active, the others as inactive; u = inconclusive; x = not tested or not shown; [ ] = dose if it differs, or a comment. Unless noted, calls come from the whole dose curve; as a rule, active = well fitted curve in the direction sought with a large enough effect; inconclusive = small, poorly fitted or top-dose-only effect, or another doubt; inactive = no such curve, though single readings can be large; an effect the other way counts as inactive or inconclusive.
SMILES,HTT aggregate,HPGD inh,KDM4E inh,HTT ATP protect,ALDH1A1 inh,CBFb RUNX1 block
O=C(CNC(=S)N(Cc1ccccc1F)C1CCCCC1)NCCCN1CCOCC1,5%,x,3%,-42%,u,10%
CCOc1ccc(NC(=O)CN2CCN(CC(=O)Nc3cccc(F)c3)CC2)cc1,2%,7%,9%,8%,18µM*,3%
CC(C)CC(=O)NC(=S)NNC(=O)c1ccc(NC(=O)C2CCCCC2)cc1,-28%,-17%,u,45%[10 µM],-5%,u
O=C(C[n+]1cc(Br)cc(Br)c1)c1cccc([N+](=O)[O-])c1,5%,x,8%,17%[10 µM],4µM*,-1%
CCOc1ccc(S(=O)(=O)NN)cc1,19%,-1%,6%,3%,2µM*,-2%
CC(C(=O)OCC(=O)Nc1ccc2c(c1)OCO2)N1C(=O)c2ccccc2C1=O (stereo not given),-6%,-19%,1%,-6%,7.1µM*,-5%
Cc1cccc(Cn2nc(-n3cccc3)c3c(C)cc(C)nc32)c1,9%,x,u,-18%[10 µM],u,-7%
FC(F)(F)c1ccccc1-c1nc(N2CCNCC2)c2ccccc2n1,x,-12%,u,9%,u,x
O=C(NCCC1=CCCCC1)C1CCN(S(=O)(=O)c2cccs2)CC1,8%,-2%,-1%,-53%,13µM*,0%
O=C(Nc1ccccc1)NC(Cc1ccc(O)cc1)C(=O)O (stereo not given),7%,x,-5%,33%,5%,16%
COc1c2c(c(C(=O)/C=C/C(C)=C/c3ccccc3)c3c1OCO3)CCN(C)C2,x,-2%,-3%,23%,12%,-3%
Cc1ccccc1-c1nn2c(-c3ccccc3)nnc2s1,-28%,28µM*,u,-79%,u,5%
c1ccc(-c2ccc(C3CCCN3)cc2)cc1 (stereo not given),-2%[9.22 µM],x,-10%,5%[10 µM],0%,0%
CC(C)=CCN1CCN(Cc2c(C)nn(C)c2Cl)CC1CCO (stereo not given),2%[9.22 µM],x,8%,-3%[10 µM],1%,6%
Cc1ccc(-n2c(SCC(=O)NCc3ccco3)nc3nc4c(cc3c2=O)COC(C)(C)C4)cc1,-30%,x,u,5%,0.79µM*,11%
COc1cc(/C=C2/C(=O)CNC2=O)ccc1O,8%,x,-13%,-22%[10 µM],13µM*,-12%
CCS(=O)(=O)N1Cc2ccccc2CC1C(=O)Nc1ncc(C)s1 (stereo not given),-13%,x,2%,-48%,-14%,-16%
COc1cccc([C@@H]2Oc3ccc(OC)cc3C[C@H]2O)c1,x,-10%,5%,4%,7%,-9%
COCc1cccc(N2C(=O)CC(C3C=C(C)C4C(=O)N(c5cccc(COC)c5)C(=O)C4C3)C2=O)c1 (stereo not given),12%,x,5%,-19%,-8%,-6%
Cc1ccc(S(=O)(=O)N(C)Cc2ccc(C(=O)NN=C3C4CC5CC(C4)CC3C5)cc2)cc1,-6%,x,1%,6%[10 µM],0.5µM*,3%
CC(=O)Nc1ccc(SCC(=O)c2cc(C)n(CC(F)(F)F)c2C)cc1,8%,-16%,-3%,-20%,20µM*,-8%
COc1ccc(OC)c(C(C)NC(=O)Nc2ccccc2)c1 (stereo not given),-16%,x,-5%,x,6%,3%
CCOc1ncccc1C(=O)N1CCN(S(=O)(=O)c2ccc(Br)cc2Cl)CC1,-11%,x,0%,-42%,10%,-6%
O=C1NC(c2ccccc2)Nc2c1sc(=S)n2-c1ccccc1 (stereo not given),u,x,0%,-1%,32µM*,-6%
COC(=O)C1=C(C)NC(=O)/C1=C\N(C)C,28%,x,-9%,-24%,u,1%
SMILES,HTT aggregate,HPGD inh,KDM4E inh,HTT ATP protect,ALDH1A1 inh,CBFb RUNX1 block
CCOC(=O)C1=C(C)Nc2nnnn2C1c1ccc(OC)c(Br)c1 (stereo not given),21%,-21%,-4%,-9%[10 µM],-7%,-2%
CN(C)CCCNC(=S)NCCNc1nc2cc3c(cc2cc1C#N)OCO3,6%,x,u,-8%,u,8%
CC(=O)NCCNC(=O)c1ccc(NC2=NC3CS(=O)(=O)CC3S2)cc1 (stereo not given),-20%[9.22 µM],x,-5%,12%[10 µM],x,4%
COc1cc(C=O)ccc1O,x,-15%,3%,-8%[1.9 µM],25µM*,7%[21.7 µM]
O=C(NC1CCCCC1NC(=O)c1cccs1)c1cccs1 (stereo not given),7%,-8%,-1%,4%[0.074 µM],9%,7%
Cc1cc(NC(=O)NCC(F)(F)F)no1,3%[9.22 µM],x,2%,-13%[10 µM],x,4%
CC1(C)OC(=O)N(Cc2ccco2)C1(C)O (stereo not given),6%,-17%,-5%,10%,18µM*,5%
O=C(c1cc(-c2ccc(O)cc2)on1)N1CCc2ccccc2C1,-12%,13µM*,5%,-2%,u,0%
N#C/C(=C\c1ccccc1OCc1ccc(C(=O)O)cc1)C(=O)Nc1ccc(O)cc1,-12%,x,-1%,-25%,5.6µM*,0%
CN1CCN(C(=O)c2c(NC(=O)c3ccco3)sc3c2CCC(C(C)(C)C)C3)CC1 (stereo not given),u,-19%,u,0%,13µM*,1%
Cc1ccc(C(=O)Nc2ccc3c(c2)OCO3)cc1,3%,-6%,4%,-98%,-15%,-6%
O=C(c1ccccc1)C(Nc1ccccn1)c1ccccc1 (stereo not given),-9%[9.22 µM],x,8%,-6%[10 µM],3%,-7%
CSc1ccc(S(=O)(=O)N(CC(=O)NN=C2CCN(C)CC2)c2ccc(C)cc2)cc1,-10%,x,-1%,-52%,5µM*,-10%
CN(C)C(=S)c1ccccc1,-1%[9.22 µM],x,-12%,12%[10 µM],7.1µM*,6%
CC(/C=C/c1ccc(C)o1)=C\C(=O)O,u,-22%,u,-29%,20µM*,-1%
CC(C)c1ccc(C(=O)CSc2ncn[nH]2)cc1,-20%,32µM*,25µM*,-16%,u,3%
CCOC(=O)N1CCC(N2C(=O)c3ccccc3C2Nc2ccc(S(=O)(=O)N3CCCCC3)cc2)CC1 (stereo not given),10%,x,3%,-37%,25µM*,-12%
CNC(=S)N1CCN(c2ccc(Cl)c(Cl)c2)CC1,u,x,-2%,13%[10 µM],3%,-6%
COC(=O)c1ccc(NC(=S)N2CCN(Cc3ccc(Cl)cc3)CC2)cc1,0%,40µM*,2%,0%,2%,-2%
CC1(OC(=O)CCc2ccccc2)C(=O)C=C2C=C(c3ccc(C#N)cc3)N(c3ccccc3)C=C2C1=O (stereo not given),-8%[9.22 µM],-5%,11µM*,-12%[10 µM],8%[13.5 µM],u
CSc1n[nH]c(=O)n1-c1ccc(Cl)cc1,18%[9.22 µM],x,9%,-9%[10 µM],11%,6%
